Compounds with a hit are over-represented: about 0.47% of the library has one in this group of screens.
BioA inh-1 – M. tuberculosis BioA enzyme inhibitors, primary screen, biochemical, plate reader, single point, HTS; purified M. tuberculosis BioA enzyme; inhibition, % at 9.99 µM; 0.096% of 360,000 active; in the data active means inhibition above about 40%; inconclusive means no clear call, values can overlap the other calls
Y pestis TopoI – Yersinia pestis topoisomerase I inhibitors, primary screen, biochemical, cleavage product accumulation, plate reader, single point; DNA topoisomerase I (Yersinia pestis CO92); Y. pestis Topo-I cleavage product accumulation; activity, % at 10 µM; 0.064% of 360,000 active; AID 504884, 2011; in the data active means activity above about 50%, passing the limit was not always enough; inconclusive means no clear call, values can overlap the other calls
TcdB GH inh – TcdB glycohydrolase inhibitors, primary screen, biochemical, single point, plate reader | TcdB glycohydrolase enzymatic assay | Toxin B (Clostridioides difficile), P18177 | AID 652162, 2013 | 0.24% of 350,000 active | inhibition, % at 9.99 µM; in the data active means inhibition above about 10%
FadD28 binding – inhibitors of FadD28 bisubstrate probe binding, primary screen, biochemical, fluorescence polarization, single point; Mycobacterium tuberculosis FadD28 fatty-acid-AMP ligase; inhibition, % at 12.5 µM; 0.22% of 360,000 active; AID 588549, 2011; in the data active means inhibition above about 8.5%, passing the limit was not always enough; inconclusive means no clear call, values can overlap the other calls
BioA inh-2 – Mtb BioA enzyme inhibitors, dose response, biochemical, plate reader, cherry-pick samples, set 03; shares compounds with BioA inh-1; purified BioA enzyme; max activity, %; 310 tested, under 10 active; AID 651679, 2012;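 further: top concentration of the dilution series was 10 µM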
Target sequence (P9WQ81 whole entry, looked up): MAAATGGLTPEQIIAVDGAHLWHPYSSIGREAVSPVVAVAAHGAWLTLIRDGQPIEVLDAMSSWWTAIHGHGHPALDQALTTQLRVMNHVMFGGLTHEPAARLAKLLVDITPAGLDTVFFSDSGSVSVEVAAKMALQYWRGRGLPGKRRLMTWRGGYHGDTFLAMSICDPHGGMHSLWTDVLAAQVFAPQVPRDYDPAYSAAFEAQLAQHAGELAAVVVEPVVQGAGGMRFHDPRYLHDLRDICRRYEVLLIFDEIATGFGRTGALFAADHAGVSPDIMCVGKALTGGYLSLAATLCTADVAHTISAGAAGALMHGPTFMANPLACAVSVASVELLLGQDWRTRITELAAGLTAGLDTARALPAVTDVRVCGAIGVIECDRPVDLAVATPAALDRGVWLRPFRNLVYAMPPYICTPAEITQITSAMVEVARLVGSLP
HepG2 tox 2 – cytotoxicity in HepG2 cells, dose response, cytotoxicity control, cell-based, plate reader, cherry-pick, two tests. shares compounds with BioA inh-1. max activity, %. 310 tested, under 10 active
NIH3T3 tox 5 – cytotoxicity in NIH3T3 fibroblasts, dose response, cytotoxicity control, cell-based, plate reader, cherry-pick, two tests; shares compounds with BioA inh-1; activity change, negative = cytotoxicity, % at 26 µM; 310 tested, under 10 active; AID 651900, 2012
* = called active by the depositor; i = inactive; ? = inconclusive; . = not tested or not shown; [ ] = remark or other dose. Unless noted, how the calls were made is not given here.

SMILES	BioA inh-1	Y pestis TopoI	TcdB GH inh	FadD28 binding	BioA inh-2	HepG2 tox 2	NIH3T3 tox 5
O=C(CSc1nnc(-c2ccccc2)n1-c1ccc(Cl)cc1)N/N=C/c1ccco1	-1	-5	.	0	.	.	.
CC1CN(C(=O)Nc2ccc3snnc3c2)c2ccccc21 (configuration not stated)	63*	2	3	-4	-7	17	-1
CNc1cc(Cl)nc(SC)n1	.	7	1	1	.	.	.
CCOC(=O)C1=C(C)N=c2s/c(=C/c3cccc([N+](=O)[O-])c3O)c(=O)n2C1c1ccc(OC)cc1OC (configuration not stated)	8	-13	0	5	.	.	.
O=C(Nc1ncc2c(n1)CC(c1ccco1)CC2=O)c1ccccc1 (configuration not stated)	60*	3	.	0	-9	-14	-7
c1ccc(CCn2nnnc2C(c2cccnc2)N2CCOCC2)cc1 (configuration not stated)	2	0	0	0	.	.	.
COCCCNC(=O)C1CCN(S(=O)(=O)c2c(C)noc2/C=C\c2ccc(OC)cc2)CC1	0	6	.	-1	.	.	.
O=C(CSc1nnc(-c2ccncc2)n1-c1ccc(Cl)cc1)NCc1cccs1	47*	-2	.	-2	-10	-13	-8
CN(c1ccc(C(=O)NCCSCc2ccc(Cl)cc2)cc1)S(=O)(=O)c1ccccc1	.	-5	-6	3	.	.	.
O=C(C[C@H]1C[C@H]2c3cc(NC(=O)C4CCOCC4)ccc3O[C@H]2[C@@H](CO)O1)NCc1ccc2c(c1)OCO2	0	.	0	.	.	.	.
Cc1ccc(C(=O)NC(C)c2ccc(F)cc2)cc1 (configuration not stated)	.	5	2	0	.	.	.
O=C(Nc1ccc2oc(-c3ccncc3)nc2c1)c1ccc(F)cc1	1	-2	-4	-2	.	.	.
CCOC(=O)/C(=C/c1ccccc1)NC(=O)c1ccco1	0	3	.	-1	.	.	.
Cc1nn(CCC(N)=O)c2nc(-c3cccs3)cc(C(F)(F)F)c12	.	8	0	-4	.	.	.
CCCNC(=O)N1CC[C@@H]2[C@H]1c1cc(-c3ccc(OC)cc3)ccc1N(C)[C@H]2CO	.	.	4	.	.	.	.
O=[N+]([O-])c1cc(S(=O)(=O)C(F)(F)F)ccc1Sc1nc2ccccc2[nH]1	.	-15	.	-7	.	.	.
NC(=O)c1ccc(Oc2cccc3cccnc23)c([N+](=O)[O-])c1	42*	-9	-1	-3	25	20	7
Nn1c(SCCOc2ccccc2)nnc1-c1cccnc1	74*	2	1	0	3	-8	-5
Cn1nnc2cc(C(=O)N3CCC(c4ccccc4)C3)ccc21 (configuration not stated)	66*	1	.	-2	-10	-13	-8
CC(=O)c1ccc(NC(=O)COC(=O)Cc2ccsc2)cc1	47*	11	1	1	-6	12	-3
Cc1ccc2c(c1)C(=O)CC(O)(C(F)(F)F)O2 (configuration not stated)	0	-2	-1	-2	.	.	.
CC1Cc2nc(SCC(=O)N3CCN(c4ccccc4)CC3)n(C)c(=O)c2S1 (configuration not stated)	23	25	3	0	.	.	.
COCc1c(Br)c(C)nc(OCC(=O)N/N=C/c2ccco2)c1C#N	.	-3	0	0	.	.	.
COc1ccc(F)cc1C(=O)C1CCCN(C(=O)c2ccc(C(C)=O)s2)C1 (configuration not stated)	71*	11	0	-2	-8	-16	-3
Cc1ccc(C)c(C(=O)CN2C(=O)NC3(CCc4ccccc43)C2=O)c1 (configuration not stated)	0	12	0	-8	.	.	.
SMILES	BioA inh-1	Y pestis TopoI	TcdB GH inh	FadD28 binding	BioA inh-2	HepG2 tox 2	NIH3T3 tox 5
Cc1cc(C)nc(N/N=C/c2cn[nH]c2-c2ccc(F)cc2)n1	-2	-9	1	-22	.	.	.
C/C=C(/C)C(=O)OC(C)(C)[C@@H]1Cc2c(ccc3ccc(=O)oc23)O1	53*	31	1	-4	4	15	3
CC1Cc2nc(SCC(=O)N3CCOCC3)n(-c3ccccc3)c(=O)c2S1 (configuration not stated)	63*	0	-1	0	-7	-8	-2
C/C=C/c1ccc2c(c1)O[C@@H](CN(C)C(=O)Nc1ccc(F)cc1)[C@@H](C)CN([C@@H](C)CO)S2(=O)=O	55*	.	0	.	-5	i	-14
Cc1c(OC(C)C(=O)NCc2ccccn2)ccc2c3c(c(=O)oc12)CCC3 (configuration not stated)	43*	2	0	-3	-8	-5	-3
Cc1ccc(S(=O)(=O)N2[C@@H](c3cccc(Cl)c3)C(C(=O)O)=CC[C@H]2c2cccc(C)c2)cc1	4	4	-2	?	.	.	.
CN1CCCC1CCOC(C)(c1ccccc1)c1ccc(Cl)cc1 (configuration not stated)	48*	-5	3	-7	10	18	?
CCOc1cc(/C=N/O)ccc1OCc1ccc(C)cc1	.	16	11*	0	.	.	.
CN(C)C(=O)C[C@@H]1CC[C@H]2[C@H](COc3ccc(NC(=O)c4ccc(F)c(F)c4)cc3C(=O)N2C)O1	0	.	-1	.	.	.	.
O=C1c2ccccc2C(Nc2ccccc2)N1c1cccnc1 (configuration not stated)	2	1	-7	-4	.	.	.
CCC(=O)Nc1nc(C)c(-c2csc(Nc3cccc(C(=O)O)c3)n2)s1	.	-8	.	4	.	.	.
O=C(CN1C(=O)/C(=C/c2cccc(Br)c2)SC1=S)Nc1cccnc1	88*	17	-1	0	5	4	0
CN1C(=O)c2cc(NC(=O)C3CC3)ccc2OC[C@H]2O[C@@H](CC(=O)NCc3ccccc3F)CC[C@H]21	.	.	1	.	.	.	.
COc1ccc(S(=O)(=O)N2CCCC2C(=O)Nc2ccc(C)cc2)cc1 (configuration not stated)	0	4	.	-1	.	.	.
CN1c2ccc(-c3cccc(F)c3)cc2[C@@H]2[C@@H](CCN2C(=O)c2ccncc2)[C@H]1CO	50*	.	.	.	6	i	-3[23.5 µM]
CCOC(=O)c1[nH]c(C)c(C(=O)NC2CCCC2)c1C	-1	7	1	0	.	.	.
CCN1/C(=C/C=C/c2sc3ccccc3[n+]2CC)Sc2ccccc21	1	-4	.	-4	.	.	.
CN1c2ccc(-c3ccccc3)cc2[C@H]2[C@H](CCN2C(=O)c2ccccc2F)[C@H]1CO	46*	.	1	.	-5	i	-9[23.5 µM]
O=C(CSc1nncs1)N1c2ccccc2Sc2ccccc21	44*	-4	.	-14	-2	-12	-3
O=C(C1CCOCC1)N1CC[C@@H]2[C@H](CO)Nc3ccc(Br)cc3[C@@H]21	72*	.	-3	.	9	i	1
CC(=O)N1CC[C@@H]2[C@@H](CO)N(C)c3ccc(-c4cccc(F)c4)cc3[C@@H]21	56*	.	7	.	3	i	-4
Cc1ccc(/C=C(\CCC(=O)O)c2nc3ccccc3s2)cc1[N+](=O)[O-]	90*	10	0	-1	-5	6	2
O=C(Nc1cccnc1)c1ccc(Cl)c(Cl)c1	60*	-10	2	0	-6	13	2

Source: PubChem (Broad Institute)
